The record followed here is PubChem BioAssay (Tox21).

Values joined by “and” are separate entries in the source; they are usually repeats but may differ in a detail not shown here. Equal values may be shown once. Inconclusive results are not listed. Where a call stands in place of a potency, no number is given. A number with no mark means an inactive call. Active and inactive are the calls of the source. Calls come from the whole dose curve.
Potency is the fitted concentration of half-maximal effect.

The assay can be described thus: qHTS assay to identify small molecule agonists of H2AX - cell viability counter screen (AID 1224847). For activity change, negative = cytotoxicity: top concentration of the series differs between compounds. Note: nearly all actives have a fitted effect of over 30% in size. The conditions noted are these: CHO-K1 viability, CellTiter-Glo luminescence, 3 h; series mostly up to 154 µM; activity change, negative = cytotoxicity: at the top concentration. An excerpt:
National Center for Advancing Translational Sciences [NCATS]
NIH Chemical Genomics Center [NCGC]
U.S. Environmental Protection Agency [EPA]
National Institutes of Environmental Health Sciences [NIEHS]
National Toxicology Program [NTP]
U.S. Food and Drug Administration [FDA]
HTRF phospho-H2AX (Ser139) assay (Cisbio Bioassays, US) enables the quantitative detection of the histone variant H2AX when phosphorylated on serine 139. When double-stranded DNA breaks, either by ionizing radiation or endogenous physiological processes, H2AX becomes phosphorylated at Ser139. This phospho-Ser139 serves as a sensitive biomarker for the detection of such breaks, localizing the site of DNA repair. So, HTRF phospho-H2AX Ser139 is a pertinent assay to study genome stability, the cell cycle, DNA repair, and it serves as a biomarker for cancer, and to understand aging. Wild type CHO-K1 cells were used to identify the inducers of Phospho-H2AX Ser 139 from the Tox21 compound collections. Also cytotoxicity of the Tox21 10K compound library against the CHO-K1 cell line was tested by measuring the cell viability using CellTiter-Glo assay (Promega, Madison, WI).
Tox21 Assay Protocol Summary:
The CHO-K1 cells suspended in culture medium containing 10% FBS were dispensed at 1000 cells/ 3 ul/well in 1536-well white wall/solid bottom plates (Greiner Bio-One North America, NC) using a Multidrop Combi (Thermo Fisher Scientific Inc., Waltham, MA). After the assay plates were incubated at 37C overnight, 23 nl of compounds at 15 concentrations (from 5-48 columns) or positive control (from 1 to 4 columns) were transferred to the assay plates using a Pintool station (Wako, San Diego, CA) into each well resulting in a final DMSO concentration of 0.76%. After 3hr incubation at 37C, 3 uL/well CellTiter-Glo luminescent cell viability reagent (Promega Corporation, Madison, WI) was added using a Flying Reagent Dispenser (FRD) (Aurora Discovery, CA). After incubation at room temperature for 30 min, the luminescence intensity was read using a ViewLux plate reader (PerkinElmer, Waltham, MA).
(In general: Quantitative high-throughput screening tests each substance at several concentrations.)
Consider `CCCCNC(=O)n1c(NC(=O)OC)nc2ccccc21`, for which the Potency entry was “inactive”. Still for that read-out and setting: as for `CCCCN(CC)c1c([N+](=O)[O-])cc(C(F)(F)F)cc1[N+](=O)[O-]`, the entry is “inactive”. Still for that read-out and setting: to `c1ccc(N=Nc2ccccc2)cc1` belongs “inactive”. Turning to `CCCCN(CCCC)N=O`, the Potency result was “inactive”. The same measure, in the same setting: to `CCCCC(CC)COC(=O)Cl` (stereo not given) belongs “inactive”. Take `CCN(CC)C(=O)SCc1ccc(Cl)cc1`: the “activity change, negative = cytotoxicity” value is -12.1%. `COC(=O)c1sccc1S(=O)(=O)NC(=O)Nc1nc(C)nc(OC)n1`: the Potency result is “inactive”. On to `C=C(C)[C@H]1Cc2c(ccc3c2O[C@@H]2COc4cc(OC)c(OC)cc4[C@@H]2C3=O)O1`, for which the Potency is 0.091 µM (active). On the same count and under the same terms, to `CNC(=O)Oc1cccc2c1OC(C)(C)O2` belongs “inactive”. Same read-out and setting: to `C=CCN(CC=C)C(=O)C(Cl)Cl` belongs “inactive”; to `Oc1cc(Cl)ccc1Oc1ccc(Cl)cc1Cl`, 51.7 µM (active) and 43.8 µM (active). The same measure, in the same setting: to `CCC(C)(C)c1ccc(O)cc1` belongs 80 µM (active); to `CNC(=O)N(C)c1nnc(C(C)(C)C)s1`, “inactive”.

`c1ccc(P(c2ccccc2)c2ccccc2)cc1`: the Potency result was “inactive”.

Take `C[C@]12CCC(=O)C(O)=C1CC[C@@H]1[C@@H]2CC[C@]2(C)C(=O)CC[C@@H]12`: the “activity change, negative = cytotoxicity” value is -0.0683% [at 70.9 µM]. Regarding `C=CCc1ccc(OC)cc1`, the Potency entry was “inactive”. Same read-out and setting: as for `Nc1ccc(-c2ccccc2)cc1`, the entry is “inactive”; as for `CCN(CC)N=O`, “inactive”. On the same count and under the same terms, as for `COc1ccc(C(CN(C)C)C2(O)CCCCC2)cc1` (stereo not given), the entry is “inactive”.

`CCOCN(C(=O)CCl)c1c(C)cccc1CC`: the Potency entry is “inactive”. Turning to `NNC(=S)NN`, the Potency entry was “inactive”. For `Oc1cc(Cl)ccc1Cl`, the Potency result is “inactive”.

For the compound `Cc1cc(Cl)ccc1OCCCC(=O)O`, the Potency entry is “inactive”. Take `c1nc[nH]n1`: the Potency entry was “inactive”.

With `CC(C)N(C(=O)SCC(Cl)=C(Cl)Cl)C(C)C`, the “activity change, negative = cytotoxicity” value was -9.43%. As for `C#C[C@]1(O)CC[C@H]2[C@@H]3CCC4=CC(=O)CC[C@]4(C)[C@H]3CC[C@@]21C`, the Potency result is “inactive”. Same read-out and setting: to `Cc1cc(C)cc(C)c1` belongs “inactive”. On to `CC(C)c1ccc(CO)cc1`, for which the Potency result was “inactive”. `CC(C)Oc1cc(-n2nc(C(C)(C)C)oc2=O)c(Cl)cc1Cl`: the “activity change, negative = cytotoxicity” value was -6.62%. Regarding `O=C(O)CC[N+](=O)[O-]`, the Potency entry is “inactive”. Still for that read-out and setting: to `O=C(O)C(F)(F)C(F)(F)C(F)(F)C(F)(F)C(F)(F)C(F)(F)C(F)(F)F` belongs “inactive”; to `CCCCCc1cc(O)cc(O)c1`, 113 µM (active). In the case of `O=[N+]([O-])c1cccc2ccccc12`, the Potency entry is “inactive”. For the compound `C=CC(=O)OCCO`, the Potency entry was “inactive”.

For `CC(C)(OOC(C)(C)c1ccccc1)c1ccccc1`, the Potency is 99.3 µM (active). As to `CCN(N=O)C(N)=O`, the Potency result is “inactive”. Same read-out and setting: to `CCc1cccc(CC)c1N(COC)C(=O)CCl` belongs “inactive”; to `O=C1C=CC(=O)C=C1`, “inactive”; to `COP(=O)(OC)OC`, “inactive”.

On to `C=CCc1ccc2c(c1)OCO2`, for which the Potency result was “inactive”.
